Test system: HEK293 WT BDD-FVIII-Gluc
Test: secreted FVIII-Gluc luciferase Z-score vs DMSO control; higher = more FVIII-Gluc secretion
Details: 5 µM
Procedure: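 Natural plant-compound library (480 compounds, ST catalogue IDs) screened on HEK293 cells stably expressing WT BDD-FVIII-Gaussia luciferase fusion at 5 µM. Secreted Gluc activity in the medium is given as a Z-score relative to DMSO controls.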

SMILES | secreted FVIII-Gluc luciferase Z-score
Oc1cc(O)c2c(c1)O[C@H](c1ccc(O)c(O)c1)[C@@H](O)C2 | 0.0727
CC1(C)[C@@H]2CC[C@@]1(C)C(=O)C2 | 0.363
COc1ccc(CCN(C)CCCC(C#N)(c2ccc(OC)c(OC)c2)C(C)C)cc1OC (stereo not given) | 0.188
COc1cc(/C=C/C(=O)N2CCCCC2=O)cc(OC)c1OC | 1.28
CC(Cc1ccc(O)c(O)c1)C(C)Cc1ccc(O)c(O)c1 (stereo not given) | 0.14
Cc1c(-c2c(C)c(=O)c3c(C(C)C)c(=O)c(=O)c(C=O)c-3c2=O)c(O)c2c(C=O)c(O)c(O)c(C(C)C)c2c1O | -0.893
O=C(O)CCCC[C@@H]1SC[C@@H]2NC(=O)N[C@@H]21 | 0.929
CC/C=C\C/C=C\C/C=C\CCCCCCCC(=O)O | 0.636
COc1ccc2oc(-c3ccc(O)cc3)cc(=O)c2c1 | 1.23
COC1=CC(=O)CC(C)C12Oc1c(Cl)c(OC)cc(OC)c1C2=O (stereo not given) | 0.0156
C[C@]12CCC(=O)C=C1CC[C@@H]1[C@@H]2[C@@H](O)C[C@@]2(C)[C@H]1CC[C@]2(O)C(=O)CO | 4.35
C=CC(C)(O)CCCC(C)CCCC(C)CCCC(C)C (stereo not given) | 0.179
COC(=O)C1(O)CC(O)C(NC(C)=O)C(C(O)C(O)CO)O1 (stereo not given) | 0.68
Cc1cc(O)c2c(c1)C(=O)c1cc(O)cc(O)c1C2=O | -0.0482
CC[C@@H]1OC(=O)[C@@H](C)[C@H](O[C@H]2C[C@@](C)(OC)[C@@H](O)[C@H](C)O2)C(C)[C@H](O[C@H]2O[C@@H](C)C[C@@H](N(C)C)[C@@H]2O)[C@@](C)(O)C[C@H](C)C(=O)[C@@H](C)[C@H](O)[C@@]1(C)O (stereo not given in full) | -1.17
CC(C)=CCC[C@H](C)CCO | 0.0595
CC1=C(C/C=C(\C)CCCC(C)CCCC(C)CCCC(C)C)C(=O)c2ccccc2C1=O (stereo not given) | 0.33
CC(=O)OC1CCC2(C)C(=CCC3C2CC[C@]2(C)C(C(C)=O)CCC32)C1 (stereo not given in full) | 0.0308
CCOC(=O)C1=C[C@]2(CC)CCCN3CCc4c(n1c1ccccc41)[C@@H]32 | 0.132
O=C1c2c(O)cc(O)cc2OC(c2ccc(O)c(O)c2)C1O (stereo not given) | -0.135

SMILES | secreted FVIII-Gluc luciferase Z-score
CC[C@H](CC[C@@H](C)[C@H]1CC[C@H]2[C@@H]3CC=C4C[C@@H](O)CC[C@]4(C)[C@H]3CC[C@]12C)C(C)C | -0.318
O=c1cc(CO)occ1O | 0.0386
N[C@H](Cc1c[nH]c2ccccc12)C(=O)O | 0.298
COc1ccc2c3c1O[C@H]1C[C@@H](O)C=C[C@@]31CCN(C)C2 | 0.615
Nc1ncnc2c1ncn2[C@H]1C[C@H](O)[C@@H](COP(=O)(O)O)O1 | 0.376
COc1cc2ccc(=O)oc2cc1O | 0.0462
COc1ccc2c(c1)[C@@]1(C)CCC[C@](C)(CO)C1CC2 (stereo not given in full) | 0.437
CC(=O)OCC1OC(Oc2cc(OC(C)=O)c3c(=O)cc(-c4ccc(OC(C)=O)c(OC(C)=O)c4)oc3c2)C(OC(C)=O)C(OC(C)=O)C1OC(C)=O (stereo not given) | -0.756
Cc1ccc2oc(-c3ccccc3)c(O)c(=O)c2c1 | 1.13
Nc1ccn([C@@H]2O[C@H](CO)[C@@H](OP(=O)(O)O)[C@H]2O)c(=O)n1 | -0.278
Nc1ncnc2c1ncn2C1OC(COP(=O)(O)OP(=O)(O)OP(=O)(O)O)C(O)C1O (stereo not given) | 0.477
COc1ccccc1-c1oc2ccccc2c(=O)c1O | -0.65
COc1ccc(-c2oc3ccc(C)cc3c(=O)c2O)cc1OC | -0.624
Cc1cc2c(C(C)C)c(O)c(O)c3c2c(c1-c1c(C)cc2c(C(C)C)c(O)c(O)c4c2c1OC4N)OC3N (stereo not given) | -0.0294
COc1ccc2c(c1OC)C(Cc1ccccc1)N1CCc3cc4c(cc3C1=C2)OCO4 (stereo not given) | 0.115
COc1cc2c(C(=O)c3ccccc3)c3c4c(cc(OC)c(OC)c4c2cc1OC)CCN3C | -1.18
C[C@H]1C[C@]2(O[C@@H]2C)C(=O)O[C@@H]2CCN(C)C/C=C(/COC(=O)[C@]1(C)O)C2=O | 0.213
OC[C@@H]1OC(O)[C@@H](O)[C@H](O)[C@H]1O[C@H]1O[C@H](CO)[C@@H](O)[C@H](O)[C@H]1O (stereo not given in full) | 0.204
CC(=O)c1c(O)c(C)c(O)c2c1OC1=CC(=O)C(C(C)=O)C(=O)[C@@]12C (stereo not given in full) | -5.07
NCC1OC(OC2C(CO)OC(OC3C(O)C(N)CC(N)C3OC3OC(CO)C(O)CC3N)C2O)C(N)C(O)C1OC1OC(CO)C(O)C(O)C1O (stereo not given) | 1.54

Source: the supplement of paper PMC12024529
